From the supplement of paper PMC11732987, “Enantioselective OTUD7B fragment discovery through chemoproteomics screening and high-throughput optimisation” (Communications Chemistry, 2025)

Assays:
Test in all cases: log2 ratio of Biotin-Ahx-Ub-VS probe labelling (fragment/DMSO); higher = less target engagement (more negative = stronger competition), active = hit call of the paper (q ≤ 0.05, log2 ratio ≤ -1)
Conditions in all cases: compound concentration: 200 uM; treatment time: 3 h
USP34 = USP34 (UniProt Q70CQ2)
Sequence of USP34 (Q70CQ2 whole entry, the tested form may be a part): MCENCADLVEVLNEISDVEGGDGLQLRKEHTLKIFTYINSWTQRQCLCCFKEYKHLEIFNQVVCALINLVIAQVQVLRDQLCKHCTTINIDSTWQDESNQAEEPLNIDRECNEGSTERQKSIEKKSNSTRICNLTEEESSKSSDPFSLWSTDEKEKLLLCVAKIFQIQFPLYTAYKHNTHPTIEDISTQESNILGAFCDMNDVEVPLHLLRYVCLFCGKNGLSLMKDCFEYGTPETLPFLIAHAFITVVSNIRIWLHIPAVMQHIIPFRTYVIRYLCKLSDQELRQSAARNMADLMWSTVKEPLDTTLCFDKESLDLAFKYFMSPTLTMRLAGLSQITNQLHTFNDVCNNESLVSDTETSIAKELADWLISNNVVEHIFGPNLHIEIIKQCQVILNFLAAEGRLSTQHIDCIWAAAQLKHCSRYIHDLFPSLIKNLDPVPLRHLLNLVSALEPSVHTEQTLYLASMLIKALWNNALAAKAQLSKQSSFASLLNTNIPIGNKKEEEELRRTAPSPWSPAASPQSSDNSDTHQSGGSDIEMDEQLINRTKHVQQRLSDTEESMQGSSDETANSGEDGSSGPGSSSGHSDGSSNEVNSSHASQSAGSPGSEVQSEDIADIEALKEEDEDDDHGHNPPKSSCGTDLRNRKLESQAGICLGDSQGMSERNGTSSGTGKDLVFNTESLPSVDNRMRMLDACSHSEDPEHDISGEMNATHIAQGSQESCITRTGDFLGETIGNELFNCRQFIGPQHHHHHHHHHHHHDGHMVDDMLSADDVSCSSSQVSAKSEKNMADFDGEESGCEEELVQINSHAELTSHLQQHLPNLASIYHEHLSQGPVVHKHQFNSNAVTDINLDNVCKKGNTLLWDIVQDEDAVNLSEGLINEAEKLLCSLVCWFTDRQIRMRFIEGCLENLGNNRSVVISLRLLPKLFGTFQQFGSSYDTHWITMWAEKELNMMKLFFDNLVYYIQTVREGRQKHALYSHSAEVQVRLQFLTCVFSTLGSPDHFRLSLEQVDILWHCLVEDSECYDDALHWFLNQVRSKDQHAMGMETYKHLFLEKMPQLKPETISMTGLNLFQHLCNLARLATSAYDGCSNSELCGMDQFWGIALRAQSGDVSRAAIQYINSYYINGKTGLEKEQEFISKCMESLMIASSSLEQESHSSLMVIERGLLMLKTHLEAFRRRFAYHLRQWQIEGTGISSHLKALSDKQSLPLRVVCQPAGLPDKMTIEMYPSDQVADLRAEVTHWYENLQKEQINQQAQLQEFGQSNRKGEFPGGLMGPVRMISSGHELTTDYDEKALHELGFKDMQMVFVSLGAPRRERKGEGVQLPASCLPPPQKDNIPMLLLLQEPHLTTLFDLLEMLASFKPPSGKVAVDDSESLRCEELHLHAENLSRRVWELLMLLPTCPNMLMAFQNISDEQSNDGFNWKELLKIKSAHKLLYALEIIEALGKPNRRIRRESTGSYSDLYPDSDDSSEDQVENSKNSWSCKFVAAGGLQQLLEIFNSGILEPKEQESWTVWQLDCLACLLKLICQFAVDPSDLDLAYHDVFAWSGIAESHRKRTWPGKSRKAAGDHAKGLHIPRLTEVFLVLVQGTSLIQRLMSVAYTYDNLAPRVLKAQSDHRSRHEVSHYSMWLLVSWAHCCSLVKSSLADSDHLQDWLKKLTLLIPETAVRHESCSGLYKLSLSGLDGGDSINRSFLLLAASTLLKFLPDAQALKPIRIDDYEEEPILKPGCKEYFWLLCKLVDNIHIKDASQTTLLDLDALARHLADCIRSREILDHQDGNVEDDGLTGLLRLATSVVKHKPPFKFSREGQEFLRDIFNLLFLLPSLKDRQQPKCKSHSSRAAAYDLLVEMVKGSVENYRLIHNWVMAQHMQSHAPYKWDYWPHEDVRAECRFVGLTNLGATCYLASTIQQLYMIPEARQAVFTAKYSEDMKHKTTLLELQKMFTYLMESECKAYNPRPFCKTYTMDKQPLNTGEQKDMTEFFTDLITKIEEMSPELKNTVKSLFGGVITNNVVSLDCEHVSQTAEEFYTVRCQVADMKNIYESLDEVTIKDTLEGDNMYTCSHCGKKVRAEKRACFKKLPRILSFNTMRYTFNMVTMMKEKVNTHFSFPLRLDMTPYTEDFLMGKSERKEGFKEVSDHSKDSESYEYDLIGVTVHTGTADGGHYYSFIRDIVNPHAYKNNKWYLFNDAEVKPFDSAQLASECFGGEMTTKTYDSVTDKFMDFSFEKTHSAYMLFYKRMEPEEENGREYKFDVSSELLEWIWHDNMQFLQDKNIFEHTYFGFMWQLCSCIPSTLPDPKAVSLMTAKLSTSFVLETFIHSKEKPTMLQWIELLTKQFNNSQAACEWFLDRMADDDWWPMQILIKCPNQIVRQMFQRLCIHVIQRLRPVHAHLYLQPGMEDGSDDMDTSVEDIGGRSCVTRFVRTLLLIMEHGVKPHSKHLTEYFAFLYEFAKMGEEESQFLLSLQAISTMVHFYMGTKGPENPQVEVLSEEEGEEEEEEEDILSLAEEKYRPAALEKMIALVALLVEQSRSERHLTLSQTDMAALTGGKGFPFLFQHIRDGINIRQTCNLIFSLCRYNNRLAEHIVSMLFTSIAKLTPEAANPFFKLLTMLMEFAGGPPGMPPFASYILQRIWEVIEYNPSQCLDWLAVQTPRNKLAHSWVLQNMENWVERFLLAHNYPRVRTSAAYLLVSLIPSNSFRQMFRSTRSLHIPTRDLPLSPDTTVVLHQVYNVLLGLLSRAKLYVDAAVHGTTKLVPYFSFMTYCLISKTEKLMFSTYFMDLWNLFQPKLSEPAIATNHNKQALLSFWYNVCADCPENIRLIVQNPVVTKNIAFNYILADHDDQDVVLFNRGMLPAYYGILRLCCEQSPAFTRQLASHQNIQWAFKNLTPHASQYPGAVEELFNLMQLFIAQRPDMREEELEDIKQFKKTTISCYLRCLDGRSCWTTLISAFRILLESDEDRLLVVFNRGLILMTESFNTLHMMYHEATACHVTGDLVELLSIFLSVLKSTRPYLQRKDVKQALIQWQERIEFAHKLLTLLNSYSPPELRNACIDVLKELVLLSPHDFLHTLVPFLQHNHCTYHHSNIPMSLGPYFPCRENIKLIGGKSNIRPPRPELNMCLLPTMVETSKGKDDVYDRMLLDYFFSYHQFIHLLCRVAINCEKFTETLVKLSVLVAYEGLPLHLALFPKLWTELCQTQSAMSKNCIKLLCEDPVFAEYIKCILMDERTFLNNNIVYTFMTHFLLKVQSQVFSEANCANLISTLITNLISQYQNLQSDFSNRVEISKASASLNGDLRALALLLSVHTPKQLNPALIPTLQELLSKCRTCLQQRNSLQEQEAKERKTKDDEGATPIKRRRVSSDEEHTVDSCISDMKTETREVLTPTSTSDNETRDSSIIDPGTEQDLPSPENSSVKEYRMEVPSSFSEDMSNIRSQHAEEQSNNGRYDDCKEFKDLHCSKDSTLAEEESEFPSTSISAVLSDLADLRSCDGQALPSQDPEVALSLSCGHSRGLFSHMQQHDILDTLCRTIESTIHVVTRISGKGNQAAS
How it was run: (§1)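 HEK293T lysate, 495 µg per sample in Tris/CHAPS/IGEPAL buffer with protease inhibitors, was treated in triplicate with fragment at 200 µM or vehicle for 3 h and then with Biotin-Ahx-Ub-VS at 0.5 µM final for 1 h. Labelled DUBs were NeutrAvidin-enriched, digested with LysC and trypsin, and run by diaPASEF LC-MS/MS. Spectronaut label-free quantities were global-median-normalised, and values are average log2 fragment/vehicle ratios by unpaired t-test on proteins with ≥2 unique peptides.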

USP36 = target: T1, USP36 (UniProt Q9P275)
T1 sequence (whole entry): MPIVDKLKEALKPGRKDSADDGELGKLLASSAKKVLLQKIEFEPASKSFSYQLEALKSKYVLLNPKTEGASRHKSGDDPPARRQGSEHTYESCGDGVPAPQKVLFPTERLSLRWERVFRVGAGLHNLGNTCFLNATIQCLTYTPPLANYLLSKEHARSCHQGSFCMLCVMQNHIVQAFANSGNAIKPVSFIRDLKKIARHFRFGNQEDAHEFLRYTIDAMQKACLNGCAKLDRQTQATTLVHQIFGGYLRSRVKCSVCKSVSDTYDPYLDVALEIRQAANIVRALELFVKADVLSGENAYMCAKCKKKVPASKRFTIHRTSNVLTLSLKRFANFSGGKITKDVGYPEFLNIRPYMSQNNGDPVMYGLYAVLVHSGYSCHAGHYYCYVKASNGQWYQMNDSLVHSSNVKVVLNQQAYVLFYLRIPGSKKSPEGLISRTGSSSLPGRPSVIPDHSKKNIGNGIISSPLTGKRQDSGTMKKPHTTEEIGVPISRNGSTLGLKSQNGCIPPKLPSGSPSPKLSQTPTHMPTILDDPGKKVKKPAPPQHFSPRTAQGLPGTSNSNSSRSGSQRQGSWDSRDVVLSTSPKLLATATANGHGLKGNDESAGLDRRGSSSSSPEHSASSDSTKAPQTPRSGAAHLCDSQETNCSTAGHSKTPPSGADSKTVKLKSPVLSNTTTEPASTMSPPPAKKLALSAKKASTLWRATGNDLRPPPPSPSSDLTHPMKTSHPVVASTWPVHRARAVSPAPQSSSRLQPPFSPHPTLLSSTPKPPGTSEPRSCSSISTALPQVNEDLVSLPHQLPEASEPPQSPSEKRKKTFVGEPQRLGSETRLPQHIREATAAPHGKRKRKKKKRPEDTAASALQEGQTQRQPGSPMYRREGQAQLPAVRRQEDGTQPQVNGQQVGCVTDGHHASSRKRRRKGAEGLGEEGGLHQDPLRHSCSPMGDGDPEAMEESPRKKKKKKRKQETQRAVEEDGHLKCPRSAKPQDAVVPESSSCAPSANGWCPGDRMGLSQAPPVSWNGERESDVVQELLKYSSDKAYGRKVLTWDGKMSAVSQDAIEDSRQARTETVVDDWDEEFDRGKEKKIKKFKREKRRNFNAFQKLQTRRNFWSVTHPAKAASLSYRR
How it was run: as §1

USP38 = target: T2, USP38 (UniProt Q8NB14)
T2 sequence (whole entry): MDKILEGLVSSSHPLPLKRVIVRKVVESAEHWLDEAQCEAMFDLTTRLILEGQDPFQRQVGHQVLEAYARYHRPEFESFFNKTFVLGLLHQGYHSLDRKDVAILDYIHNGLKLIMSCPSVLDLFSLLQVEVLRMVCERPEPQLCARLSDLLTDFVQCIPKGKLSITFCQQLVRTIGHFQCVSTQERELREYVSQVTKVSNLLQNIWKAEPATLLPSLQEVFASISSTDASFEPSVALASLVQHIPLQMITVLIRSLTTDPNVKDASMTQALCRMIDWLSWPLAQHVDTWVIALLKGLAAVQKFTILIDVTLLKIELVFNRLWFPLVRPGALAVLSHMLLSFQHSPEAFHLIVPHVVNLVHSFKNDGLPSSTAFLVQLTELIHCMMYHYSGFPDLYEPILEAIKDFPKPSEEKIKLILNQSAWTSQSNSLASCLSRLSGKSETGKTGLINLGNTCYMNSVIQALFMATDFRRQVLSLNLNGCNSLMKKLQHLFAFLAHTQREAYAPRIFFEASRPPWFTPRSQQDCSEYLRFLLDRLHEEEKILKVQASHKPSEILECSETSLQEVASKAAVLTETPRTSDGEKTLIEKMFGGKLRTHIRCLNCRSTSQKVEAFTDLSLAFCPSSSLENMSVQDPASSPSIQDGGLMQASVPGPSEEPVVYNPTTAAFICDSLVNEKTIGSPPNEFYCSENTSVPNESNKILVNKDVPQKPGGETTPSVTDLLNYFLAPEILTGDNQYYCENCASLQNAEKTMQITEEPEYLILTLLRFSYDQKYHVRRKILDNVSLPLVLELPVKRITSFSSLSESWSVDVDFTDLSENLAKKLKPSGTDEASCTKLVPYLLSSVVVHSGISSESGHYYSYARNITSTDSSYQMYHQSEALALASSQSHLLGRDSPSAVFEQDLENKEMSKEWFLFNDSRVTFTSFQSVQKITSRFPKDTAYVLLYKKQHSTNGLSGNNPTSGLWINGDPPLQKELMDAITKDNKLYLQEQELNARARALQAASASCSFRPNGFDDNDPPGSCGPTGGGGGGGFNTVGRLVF
How it was run: as §1

USP39 = target: T3, USP39 (UniProt Q53GS9)
T3 sequence (whole entry): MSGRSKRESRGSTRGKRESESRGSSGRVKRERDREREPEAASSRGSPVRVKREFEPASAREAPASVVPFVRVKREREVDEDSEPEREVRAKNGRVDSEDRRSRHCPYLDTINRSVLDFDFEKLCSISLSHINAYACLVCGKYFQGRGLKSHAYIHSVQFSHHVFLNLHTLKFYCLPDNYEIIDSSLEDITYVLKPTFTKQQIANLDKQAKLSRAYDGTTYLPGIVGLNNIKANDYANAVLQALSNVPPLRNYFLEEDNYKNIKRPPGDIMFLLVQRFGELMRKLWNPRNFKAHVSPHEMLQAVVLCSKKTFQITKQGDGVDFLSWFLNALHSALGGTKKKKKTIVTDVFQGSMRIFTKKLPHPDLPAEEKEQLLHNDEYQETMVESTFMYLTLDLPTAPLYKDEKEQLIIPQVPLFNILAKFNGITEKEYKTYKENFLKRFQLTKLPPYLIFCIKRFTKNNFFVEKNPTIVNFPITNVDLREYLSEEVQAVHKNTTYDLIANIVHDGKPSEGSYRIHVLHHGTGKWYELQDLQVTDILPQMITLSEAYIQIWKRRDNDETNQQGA
How it was run: as §1

USP4 = target: T4, USP4 (UniProt Q13107)
T4 sequence (whole entry): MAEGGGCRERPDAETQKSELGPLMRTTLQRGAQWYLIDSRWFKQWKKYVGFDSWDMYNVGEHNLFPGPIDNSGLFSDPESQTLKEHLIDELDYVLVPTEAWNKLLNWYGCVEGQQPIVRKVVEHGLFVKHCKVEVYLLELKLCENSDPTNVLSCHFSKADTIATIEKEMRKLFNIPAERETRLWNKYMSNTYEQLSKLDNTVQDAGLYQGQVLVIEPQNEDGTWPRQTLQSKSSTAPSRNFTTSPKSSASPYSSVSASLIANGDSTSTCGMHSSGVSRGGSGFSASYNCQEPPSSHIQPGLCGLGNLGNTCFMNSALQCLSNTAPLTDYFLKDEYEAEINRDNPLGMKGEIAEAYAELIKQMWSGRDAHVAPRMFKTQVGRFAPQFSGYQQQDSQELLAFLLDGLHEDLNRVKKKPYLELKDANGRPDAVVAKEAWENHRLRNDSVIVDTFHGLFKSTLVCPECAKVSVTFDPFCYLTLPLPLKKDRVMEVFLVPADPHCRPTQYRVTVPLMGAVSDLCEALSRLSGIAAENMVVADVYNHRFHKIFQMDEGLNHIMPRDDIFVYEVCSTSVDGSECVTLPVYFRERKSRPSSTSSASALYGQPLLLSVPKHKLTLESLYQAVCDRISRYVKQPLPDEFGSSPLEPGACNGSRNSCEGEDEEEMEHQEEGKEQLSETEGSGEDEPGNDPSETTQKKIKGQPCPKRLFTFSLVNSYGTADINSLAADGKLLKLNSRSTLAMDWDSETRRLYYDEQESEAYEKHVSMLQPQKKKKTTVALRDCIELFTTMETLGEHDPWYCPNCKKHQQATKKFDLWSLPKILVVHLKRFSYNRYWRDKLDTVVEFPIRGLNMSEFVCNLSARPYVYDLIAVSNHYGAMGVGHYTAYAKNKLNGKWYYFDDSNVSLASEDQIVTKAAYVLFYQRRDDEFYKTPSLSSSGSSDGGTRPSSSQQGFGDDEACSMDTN
How it was run: as §1

Measured: log2 ratio of Biotin-Ahx-Ub-VS probe labelling

COc1ccc(C2CCCN2C(=O)CCl)c(OC)c1 (stereo not given)
inactive: USP34 -0.0529 | USP36 -0.129 | USP38 -0.231 | USP39 0.128 | USP4 -0.347
